This note sets out measurements from PubChem BioAssay (NCI).

This assay in a line: NCI Yeast Anticancer Drug Screen. Data for the cln2 rad14 strain (AID 165).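 Also: 0% = growth equal to vehicle treated cultures.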 As to conditions: S. cerevisiae cln2 rad14 strain, stronger effect = higher value. On the procedure:
Growth inhibition of yeast strains with defined genetic alterations is measured as a screen for potential anti-cancer activity. Selected strains with alterations in DNA damage repair or cell cycle control were exposed to compounds and growth inhibition was measured relative to vehicle treated controls. The strain used in this assay is cln2 rad14

Where [1] appears, read: at 5.0 µM (retest, dose inferred, filed as 0.5).
Setting [2] is: at 50.0 µM (retest, dose inferred, filed as 5.0).

The panel holds about 79,000 compounds, 15% with a hit somewhere; the sample as a whole holds those more often. A number with no mark means an inactive call. Activity calls are given as the source filed them. Rule as the data show it: active = growth inhibition above about 70%; inactive = the rest.

With `CN(C)CC1CCCc2ccccc2C1=O` (configuration not stated), the growth inhibition by setting is: under setting [1], -10%; under setting [2], 20%; (at 50.0 µM) 5.05%.
Regarding `BrCc1ccccc1C(c1ccccc1)c1ccccc1`, the growth inhibition runs as follows: under setting [1], 49%; under setting [2], 93% (active); (at 50.0 µM) 95.8% (active).
For `Cc1cc(C)c(N2C(=O)CC(Sc3ccccc3N)C2=O)c(C)c1` (configuration not stated) the same measures were 34%, 76% (active) and 6.4%.
Take `O=C1C=CC(=Nc2ccccc2)c2ccccc21`: the growth inhibition reads like this: under setting [1], -17%; under setting [2], 32%; (at 50.0 µM) 24.6%.
`Nc1ccc2c(=S)c3ccccc3[nH]c2c1`: the growth inhibition by setting is: under setting [1], 26%; under setting [2], 62%; (at 50.0 µM) 28.3%.
For `COc1ccc(N=N/C(=N\NC(=O)c2cc(Br)ccc2O)c2ccc(N(CCC#N)CCC#N)cc2OC)cc1` the same measures were -4%, 32% and 30.9%.
With `On1cnc(=S)c2[nH]cnc21`, the growth inhibition was 13% under setting [1], 97% (active) under setting [2] and 1.85% (at 50.0 µM).
For `O=[N+]([O-])c1cc(S(=O)(=O)Nc2ccccc2)ccc1Cl` the same measures were 33%, 97% (active) and 89.2% (active).
On to `CCC(=O)Oc1ccc(/C=N/NC(N)=S)nc1`, for which the growth inhibition reads like this: under setting [1], -5%; under setting [2], -14%; (at 50.0 µM) 4%.
As to `N#C/C(=C1C=C/C(=N/O)c2ccccc2/1)c1ccccc1`, the growth inhibition by setting is: under setting [1], 8%; under setting [2], 97% (active); (at 50.0 µM) 95.8% (active).
Take `CCN(CC)CC(O)c1cc(-c2ccc(Cl)cc2)nc2c(-c3ccccc3)cccc12` (configuration not stated): the growth inhibition reads like this: under setting [1], 6%; under setting [2], 91% (active); (at 50.0 µM) 8.2%.
As for `Clc1cc(Cc2ccc(N=C/C=C/c3ccccc3)c(Cl)c2)ccc1N=C/C=C\c1ccccc1`, the growth inhibition by setting is: under setting [1], 14%; under setting [2], 74% (active); (at 50.0 µM) 58.8%.
For `COc1ccc(/C=C(\NC(=O)c2ccccc2)C(=O)NN(C)c2ccnc3cc(Cl)ccc23)cc1OC`, the growth inhibition under setting [1] was 28%, the growth inhibition under setting [2] is 5% and the growth inhibition (at 50.0 µM) was 55.4%.
Take `Cc1cc(N=C2C=CC(=[N+](C)C)C=C2)c(N)cc1N`: the growth inhibition is, setting by setting: under setting [1], 59%; under setting [2], 57%; (at 50.0 µM) 39.7%.
